Test results as given in PubChem BioAssay (NCI).
About 83,000 compounds went through this panel and 20% of them were active in at least one assay; those are over-represented in the sample as a whole.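 Treatment: one concentration, 48 hours, 96-well format. Scoring: percent growth, with anything below 10 considered active.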 Unmarked numbers belong to inactive results. Active and inactive are the calls of the source.

Legend:
Assay in all cases: NCI-60 one-dose screen, 48 h (100 = growth as untreated, 0 = no growth, -100 = all killed)
Conditions in all cases: 10 µM unless noted
SK-MEL-2 melanoma = test system: SK-MEL-2 melanoma
SN12C renal = test system: SN12C renal
UO-31 renal = test system: UO-31 renal
TK-10 renal = test system: TK-10 renal
ACHN renal = test system: ACHN renal
CAKI-1 renal = test system: CAKI-1 renal
A498 renal = test system: A498 renal
CCRF-CEM leukemia = test system: CCRF-CEM leukemia
MOLT-4 leukemia = test system: MOLT-4 leukemia

Structure (SMILES)	growth (SK-MEL-2 melanoma)	growth (SN12C renal)	growth (UO-31 renal)	growth (TK-10 renal)	growth (ACHN renal)	growth (CAKI-1 renal)	growth (A498 renal)	growth (CCRF-CEM leukemia)	growth (MOLT-4 leukemia)
N#CC1=C(c2cccs2)Nc2c(c(-c3ccccc3)nn2-c2ccccc2)C12C(=O)Nc1ccccc12 (centres undefined)	90.1%	55.3%	18.2%	18.1%	-26.9% (active)	63.4%	-14.9% (active)	6.02% (active)	15%
O=C(CSc1nc2ccccc2c(=O)[nH]1)Nc1ccccc1C(=O)O	116%	98.9%	71.8%	116%	89.3%	89.9%	216%	90.5%	97%
COc1cc(CNC(=O)C[C@H](C)CCC=C(C)C)ccc1OCc1cn(-c2ccc(Cl)cc2Cl)nn1	71.7%	64.8%	60.5%	68.7%	61.1%	31.8%	59%	116%	84%
CN1CCN(C(=O)Oc2cc3c(c4ccccc24)[C@H](CCl)CN3C(=O)c2cc3cc(OCCCN4CCC4)ccc3[nH]2)[C@H]2CSSC[C@H]21	-92.7% (active)	-7.03% (active)	-11.4% (active)	4.65% (active)	-11.6% (active)	6.04% (active)	-17.6% (active)	-25.8% (active)	-11.6% (active)
Cn1cc(Nc2ncnc(-c3ccc(N4CCCC4)c(C#N)c3)n2)cn1	88.4%	70.7%	41.9%		52.3%	22.4%	42.6%	72.2%	65.5%
COc1cc(NC(=O)CSc2nnc(-c3ccc(-c4nc5ccc(Cl)cc5[nH]4)cc3)o2)cc(OC)c1OC	40.3%	46.6%	64%	93.9%	74.9%	68.3%	137%	15%	34.2%
N#Cc1cc(-c2ccc3ncnc(N4CCc5cc(F)c(Cl)cc54)c3c2)cnc1N	52%	26.8%	19.4%	29.9%	26.6%	19.8%	-0.0443% (active)	45.1%	7.69% (active)
COc1ccc(N=Nc2c(N)nn3c(N)c(C#N)c(-c4ccccc4)nc23)cc1	97.6%	40.8%	28.4%	57.4%	25.7%	15.9%	113%	72.7%	72.8%
COc1ccc(C(=O)/C=C/c2ccc3c(c2)OCCO3)cc1S(N)(=O)=O	114%	68.6%	48.5%	95.6%	69.6%	85.6%	109%	91%	37.4%
CN(C(=O)CN1C(=O)/C(=C/c2ccco2)SC1=S)C1CCS(=O)(=O)C1 (centres undefined)	98.5%	104%	87.8%	122%	106%	93.5%	103%	80.3%	100%
COc1cc(C2CC(c3ccc(F)cc3)=Nc3c(N)nc(N)nc3N2)ccc1Oc1nc(Nc2ccc(F)cc2)nc(N(C)C)n1 (centres undefined)	19.2%	79.7%	48%	88.7%	51.4%	40.5%	74%	44.2%	1.16% (active)
COc1cc(CNC(=O)C[C@H](C)CCC=C(C)C)ccc1OCc1cn(-c2ccc(Br)cc2)nn1	78%	71.6%	62.9%	109%	56.4%	28.8%	105%	61.1%	70%
O=C(N=Nc1c(O)[nH]c2ccc(Br)cc12)c1ccc2nc(-c3ccc(Cl)cc3)[nH]c2c1	2.45% (active)	-50.8% (active)	73.2%		50.5%	68.1%	115%	7.74% (active)	-0.379% (active)
COc1cc(C2CC(c3ccc(S(=O)(=O)NCCNc4nc(N(C)C)nc(N5CCOCC5)n4)cc3)=Nc3c(N)nc(N)nc3N2)cc(OC)c1OC (centres undefined)	108%	86.5%	80.5%	107%	94.6%	88.4%	79%	99.3%	89.3%
